The source of these data is PubChem BioAssay AID1578 (Sanford-Burnham Center for Chemical Genomics, 2009).

By inhibition is commonly meant the drop in the measured response relative to a control, in per cent.

The campaign covered roughly 290,000 compounds. About 3,000 (1%) were called active. What follows is part of a selection rich in actives, with near analogues and random picks from the rest. A number with no mark means an inactive call. Rule as the data show it: active = inhibition mostly above about 36% (no sharp cut-off); inactive = mostly below about 34%.

The test in a line: inhibition of NOD1-driven NF-kB reporter – cell-based, luminescence, uHTS, primary screen (AID 1578).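 Also: HEK-293T reporter cells stimulated with the NOD1 agonist gamma-tri-DAP.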 The conditions noted are these: NOD1-driven NF-kB luciferase reporter cells, at 4 µM, stronger effect = higher value.
Take `COc1ccc(/C=N/NC(=O)COc2ccc(Cl)cc2Cl)cc1Cn1nc(C)cc1C`: the inhibition is -18%.

As for `O=c1cnc2ccccc2n1Cc1ccccc1C(F)(F)F`, the inhibition is -40.7%. The same measure for `O=C(CSCCSCC(=O)c1ccco1)c1ccco1`: -26.9%; for `CC(NC(=O)/C(=C\c1ccco1)NC(=O)c1ccco1)C(=O)O` (stereo unspecified): -6.1%. The figure for `Cc1cc(N)c2ccccc2n1` is -45.9%. In the case of `COc1ccc(N)cc1S(=O)(=O)Nc1ccccc1Cl`, the inhibition is 9.1%. As for `c1csc(-c2nnc(N3CCOCC3)c3ccccc23)c1`, the inhibition was 2.4%. The figure for `O=C(Nc1ccon1)C12CC3CC(C1)CC(n1cnc([N+](=O)[O-])n1)(C3)C2` is -18.8%; for `Cc1cc(Oc2ccccc2)nc(-c2ccccc2O)n1` it is -12.6%; for `C=C(C)CNC(=O)c1ccc(OC2CCN(S(=O)(=O)N(C)C)CC2)cc1` it is -27.4%. As for `C#CCSc1nnc(-c2c[nH]c3ccccc23)n1C`, the inhibition was -40.9%. The same measure for `Oc1c(Cl)cc(Cl)c(Cl)c1Cc1c(O)c(Cl)cc(Cl)c1Cl`: 85.9% (active); for `Cc1cc(C(F)(F)F)nn1CC(=O)NNC(=S)NCC(C)C`: -1.1%. The same measure for `Cc1ccc(C(=O)N2CCCC(N3CCN(c4cccc(C(F)(F)F)c4)CC3)C2)s1` (stereo unspecified): -29.8%; for `Oc1ccc(Nc2ncnc3ccccc23)cc1`: 4.4%; for `O=C1c2ccccc2NC(c2ccccc2F)N1NS(=O)(=O)c1ccccc1` (stereo unspecified): -13%. Consider `CCOC(=O)c1c(COc2ccccc2)oc2ccc(O)cc12`, for which the inhibition was 0%. The figure for `O=C(/C=C/c1cccc(O)c1)c1cccnc1` is -20.2%; for `Nc1ccc(-c2ccc(C(=O)O)s2)cn1` it is -26.1%; for `CC1(C)C2CCC1(C)C(OC(=O)C[n+]1ccccc1N)C2` (stereo unspecified) it is -14.7%.

As for `CC(C)C1OC2(C)OC(=N)C1(C#N)C(C#N)(C#N)C2c1ccccc1` (stereo unspecified), the inhibition is 78.7% (active).

For `COc1ccc2cc3c(N)nn(C(=O)Cc4ccc(Cl)cc4)c3nc2c1`, the inhibition was 14.9%. The figure for `Cc1nc([N+](=O)[O-])c(Br)n1CC(=O)c1ccccc1` is 28.9%; for `Fc1ccccc1Sc1ccccc1CNC1=NCCN1` it is 64.4% (active). The figure for `Cc1ccc(-c2cc(C(F)F)n3ncc(C(=O)N4CCCCC4c4cccnc4)c3n2)cc1` (stereo unspecified) is 2.1%. As for `O=C(N/N=C/C=C/c1ccccc1)c1cc(C2CC2)[nH]n1`, the inhibition is 0.1%. Take `O=S(=O)(c1ccc(Cl)cc1)N1CCC2(CC1)CO2`: the inhibition was -17.5%. On to `CS(=O)(=O)N1CCN(c2ccccc2NC(=O)c2ccc(-c3ccc(Br)cc3)o2)CC1`, for which the inhibition was -21.7%.

Turning to `CCOC(=S)SCc1cn2ccc(C)cc2n1`, the inhibition was 8.3%. The same measure for `COc1cc(NC(=O)CC(C)n2ccnc2)cc(OC)c1` (stereo unspecified): -0.2%; for `CCc1ccccc1NC(=O)CCc1c(C)nn(-c2ccc(N3CCOCC3)nn2)c1C`: 20.1%; for `Cc1nn(C)c(Cl)c1NC(=O)OCc1ccccc1`: -9.7%.

Consider `COc1cc(C(=O)NC2CC(C)(C)Cc3c2cnn3-c2ccccc2)cc(OC)c1OC` (stereo unspecified), for which the inhibition was -14.3%. On to `Cc1ccc(Oc2ccc(C(=O)NCc3ccncc3)cc2)cc1`, for which the inhibition was 38.4% (active). The same measure for `COc1ccc(C)cc1NS(=O)(=O)c1ccc(-c2cnc(C3CC3)o2)cc1`: 25.1%; for `CCCNC(=O)C(=O)NCC1CCCN1CC` (stereo unspecified): -18.5%; for `O=C(Nc1ccccn1)c1ccc(C(=O)Nc2ccccn2)cc1`: -5.1%. The figure for `COc1ccc(CNC(=O)Cn2cncn2)cc1OC` is -12.9%; for `Cc1nc2cc(NC(=O)N3CC4(C)CC3CC(C)(C)C4)ccc2n1C` (stereo unspecified) it is -31.3%. The figure for `C=CCNC(=O)/C(C#N)=C/c1ccc(OS(=O)(=O)c2ccc(C)cc2)c(OC)c1` is 10%; for `COc1ccc(OC)c(C(=O)NC(CC(N)=O)c2ccc(N3CCC(N4CCCC4)CC3)c([N+](=O)[O-])c2)c1` (stereo unspecified) it is 5.4%; for `CCn1c2ccccc2c2cc(/C=N/NC(=O)c3ccc(O)cc3)ccc21` it is 32.8%.

With `CCOC(=O)C(=Cc1cn(C)c2ccc(S(=O)(=O)N(C)C)cc12)C(=O)OCC`, the inhibition is 29.1%. The same measure for `CC(C)Oc1cccc(NC(=O)c2cnccc2C(F)(F)F)c1`: -4.2%; for `CC(C)OC(=O)CSc1nc2c(cc1C#N)CCCCC2`: 111% (active). The figure for `O=C(NCc1ccccc1)C1COc2ccccc2O1` (stereo unspecified) is -48.6%; for `O=C(CSc1cn[nH]n1)Nc1ccccc1C(F)(F)F` it is -20.2%; for `CCOc1ccc2cc(/C=C/C(=O)c3ccco3)c(Cl)nc2c1` it is 1.7%. The same measure for `Cc1ccccc1NC(=O)Cc1nc(COC(=O)c2cc(Cl)ccc2O)cs1`: -19.6%; for `CN(C)N(Cc1ccccc1)C(=O)C(O)(c1ccccc1)c1ccccc1`: 63.1% (active).

Regarding `COc1cccc(N2CCN(C(C)C(=O)NC34CC5CC(CC(C5)C3)C4)CC2)c1` (stereo unspecified), the inhibition was -31.5%. The figure for `O=C(N/N=C/c1cc([N+](=O)[O-])c(N2CCOCC2)cc1N1CCOCC1)c1cccnc1` is -24.1%; for `O=Nc1c(O)n(Cc2cccc(C(F)(F)F)c2)c2ccccc12` it is 82.8% (active).

With `CCN1/C(=C/C=C/C=C/c2sc3ccccc3[n+]2CC)Sc2ccccc21`, the inhibition was 66.1%. As to `Cc1ccc(Nc2ncnc3c2nnn3Cc2ccccc2)cc1`, the inhibition was -7.5%. As for `Cc1ccc(NC(=S)N(Cc2ccc(Br)cc2)Cc2ccc(C(=O)O)cc2)cc1C`, the inhibition was -22.8%. Turning to `Cc1nnc(SCC(=O)NC(=O)Nc2ccc3c(c2)OCCO3)s1`, the inhibition is -25.8%. As for `CCCCOc1ccc(-c2[nH]ncc2C=O)cc1`, the inhibition is -46%. The figure for `Clc1nccnc1-c1ccccc1` is -25.1%. The figure for `Cc1noc(NC(=O)c2ccc(Cl)cc2)c1Cl` is -33%; for `CCS(=O)(=O)N1CCN(c2ncnc3sc(C)c(C)c23)CC1` it is -20%; for `CCOc1cccc(-c2nnc3sc(-c4ccc(C)cc4)nn23)c1` it is -0.8%. With `COc1ccc(C(=O)N2CCCC(C(=O)N3CCN(c4ccccc4)CC3)C2)cc1` (stereo unspecified), the inhibition is 2.5%. For `COc1ccc(/C=C2\CCC/C(=C\c3ccc(OC)c(OC)c3OC)C2=O)c(OC)c1OC`, the inhibition is -1%. The figure for `O=C(CSc1nnc(C2COc3ccccc3O2)o1)N1CCN(c2ccccc2)CC1` (stereo unspecified) is -24.7%; for `Cc1cc(C)c(C(=O)COC(=O)CCNS(=O)(=O)c2c(Cl)cccc2Cl)cc1C` it is -13.2%; for `O=C1/C(=C/c2ccc(O)cc2)COc2ccccc21` it is -6.1%. For `COc1ccccc1NC(=O)/C=C/c1ccc(OC)c(S(=O)(=O)N2CCOCC2)c1`, the inhibition was -9.3%.

Regarding `COC(=O)N[C@H](CC(C)=O)c1cccc(C(F)(F)F)c1`, the inhibition is -18.1%. As to `Nc1nonc1-n1nnc(C(=O)N/N=C/c2ccccc2)c1CN1CCc2ccccc21`, the inhibition is -21.6%. Turning to `COc1ccc(/C=C/C(=O)c2ccncc2)c2ccccc12`, the inhibition is 6.3%.

As to `O=C(O)/C(=C\c1ccccc1OC(F)F)Sc1nnc(-c2ccc(F)cc2)o1`, the inhibition was 32.5% (active). Turning to `Cc1ccc(C(=O)CC2(O)C(=O)N(C)c3ccccc32)s1` (stereo unspecified), the inhibition is -9.2%.

Turning to `Cc1cccc(-n2ncc3c(N(C)Cc4ccccc4)ncnc32)c1`, the inhibition is 2.1%. The figure for `COc1ccc(C(=O)NCCOC(C)C)cc1OC1CCN(C(C)=O)CC1` is -13.7%; for `Oc1csc(Cc2nc(-c3ccc4ccccc4c3)cs2)n1` it is 4.6%. The figure for `CCOC(=O)C1CCN(CCC(=O)Nc2ccc(C)cc2)CC1` is -32.1%; for `O=C(c1cc(COc2ccc3ncccc3c2)on1)N1CCC(O)CC1` it is 0.3%. The figure for `COc1cc2c3nnc(-c4ccc(F)cc4)c-3cn(Cc3ccc(C)cc3)c2cc1OC` is -31.5%; for `O=C(c1cc2ccccc2oc1=O)N(Cc1ccccc1)Cc1ccc2c(c1)OCO2` it is 50.1% (active). As to `CC(NC(=O)c1cnc2ccccc2n1)c1ccccc1` (stereo unspecified), the inhibition was 78.3% (active). With `O=C(Nc1nc2c(F)cccc2s1)c1ccc([N+](=O)[O-])o1`, the inhibition was 7.3%. The same measure for `Cc1ccc(-c2c[n+]3c(n2-c2ccccc2)CCC3)cc1`: 25.4%; for `CCN(C(=O)CSc1nc2cc(C(=O)OC)ccc2c(=O)n1Cc1ccco1)c1cccc(C)c1`: 74% (active); for `Cc1ccc(C)n1-n1c(C)nc2sc(-c3ccccc3)cc2c1=O`: -14.6%. Turning to `C=C1C(=O)O[C@H]2[C@H]1[C@@H](O)CC(=C)[C@@H]1CC(=O)[C@@H](C)[C@H]21`, the inhibition is 9.7%. In the case of `O=C(CCCN1C(=O)/C(=C\c2cccs2)SC1=S)Nc1cc([N+](=O)[O-])ccc1O`, the inhibition is 26.3%. Consider `COC(=O)CN1C(=O)C2(C(C#N)=C(N)Oc3ccccc32)C2=C1CC(C)(C)CC2=O` (stereo unspecified), for which the inhibition was 1.7%. The figure for `COc1ccc(C(=O)NCc2ccc(-c3nc4ccccc4s3)cc2)cc1OC` is -86.1%.

As for `Cc1ccc2c(Cl)c(C(=O)Nc3cccnc3)sc2c1`, the inhibition was 87.9% (active). For the molecule `O=C(COc1ccc(S(=O)(=O)N2CCOCC2)cc1Cl)NCc1ccccn1`, the inhibition is -57.1%.

`COc1ccc(CC(=O)OCN2C(=O)c3ccccc3C2=O)cc1`: the inhibition was 0.1%.

As for `Cc1ccc(C(=O)NS(=O)(=O)c2ccccc2)cc1`, the inhibition was -46.6%. The same measure for `Cc1ccc(-n2cc(C(=O)c3ccc(N4CCN(C)CC4)cc3)nn2)cc1Cl`: -52.8%; for `CC1CCN(CCCNC(=O)c2ccc3c(Cl)c4c(nc3c2)CCCC4)CC1`: 0.2%.

As for `COc1ccc(CNS(=O)(=O)c2ccccc2Br)cc1`, the inhibition was 3.1%.
